Screening results: PubChem BioAssay, several laboratories
Most compounds without a hit are left out; they make up all but 3.1% or so of the library.
EWS-Fli inh: EWS/Fli-driven NR0B1 reporter inhibitors, primary screen, A673 cells, NR0B1 luciferase, luminescence, MLPCN library; viability-normalised; inhibition, % at 12.6 µM; 0.67% of 350,000 active; AID 651661, 2012;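 active means mean inhibition of at least 50% after viability correction, with every replicate also passing that limit; inconclusive means mean reaches 50% but only one of two replicates passes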;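 further: firefly luciferase signal divided by Alamar Blue viability fluorescence both relative to DMSO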
PAX8 reporter: inhibitors of PAX8-driven TPO luciferase reporter, primary screen, RMG-I cells, single concentration | SteadyGlo, 24 h | inhibition, % at 12.6 µM | 1.2% of 360,000 active | AID 652154, 2013;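 active means mean replicate inhibition at least 60% with every replicate also reaching 60%; inconclusive means only one of the two criteria is met; inactive means mean below 60% and not all replicates reaching 60%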;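 further: luciferase light reporting Pax8 driven TPO promoter activity; plate controls were median of neutral control wells for no effect and mitoxantrone controls for full effect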
LMP1 NFkB inh: EBV LMP1-driven NF-kappaB luciferase reporter inhibitors, primary screen, cell-based, luminescence, single point; LMP1-induced NF-kappaB luciferase reporter cells; inhibition, % at 12.5 µM; 0.69% of 350,000 active; in the data active means inhibition above about 41%; inconclusive means no clear call, values can overlap the other calls;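 further: 0% = neutral control wells and 100% = reference inhibitor control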
TROY NFkB inh: inhibitors of TROY-driven NF-kB signaling, primary screen, Q293 LMP1-TROYcd cells, NF-kB luciferase, uHTS | 0.98% of 360,000 active | inhibition, % at 10 µM | Q293 LMP1-TROYcd NF-kB luciferase reporter, 4 h;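 active means compounds whose plate-normalised and pattern-corrected inhibition of the luciferase reporter signal at the single screening dose is 50% or more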
LGR2 inh: inhibitors of bursicon-induced LGR2 CRE-luciferase signal, primary screen, cell-based, HEK293, CRE-luciferase reporter, bursicon stimulation; Drosophila bursicon receptor LGR2 (rickets); bursicon-stimulated, 4 h; inhibition, % at 9.99 µM; 0.35% of 380,000 active; AID 720647, 2013;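 active means drop in luminescence signal, shown as inhibition above about 50% in the replicate tests, limit read from the data, passing the limit was not always enough; inconclusive means probably only some replicates passing the limit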;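 further: agonist challenge used bursicon conditioned medium at about half maximal strength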
TWEAK-Fn14 inh: inhibitors of TWEAK-Fn14 signaling, primary screen, luciferase reporter cells, uHTS | TWEAK-stimulated Fn14 reporter cells, luciferase luminescence, 8 h | inhibition, % at 10 µM | 2% of 360,000 active | AID 1159606, 2016; in the data active means inhibition above about 50%
Active calls of the source: *; u = inconclusive; x = no result shown.

SMILES	EWS-Fli inh	PAX8 reporter	LMP1 NFkB inh	TROY NFkB inh	LGR2 inh	TWEAK-Fn14 inh
Cc1cc(C(=O)N/N=C/c2ccc3c(c2)OCO3)c(C)n1-c1ccc(F)cc1	-7.2	8.7	-6.4	50.3*	-18.6	2.9
CC1=NCC(C)c2c1[nH]c1ccccc21 (stereo not drawn)	x	1.3	-3.0	75.0*	x	-12.1
N#Cc1ccc(NC(=O)Nc2ccc(Cl)cc2)cc1	x	x	9.6	25.9	x	63.0*
Cc1ccc(S(=O)(=O)Nc2cccc3c2O[C@H](CN(C)Cc2ccc(Oc4ccccc4)cc2)[C@@H](C)CN([C@H](C)CO)C3=O)cc1	2.9	-7.3	x	x	23.3	x
Cc1ccccc1C(=O)NC1CCN(C(=O)NCc2ccccc2)CC1	2.1	-9.9	-0.8	-18.9	17.2	0.9
CCOC(=O)N1CCN(c2c(NCc3cccs3)c(=O)c2=O)CC1	28.0	1.5	-2.6	7.8	-27.0	15.7
Cc1cc(C)c(S(=O)(=O)Nc2nnc(CC(C)C)s2)c(C)c1	-2.7	-19.0	81.5*	3.2	x	-6.6
O=C(NC1CCCC1)N1CC2(C1)[C@@H](c1ccccc1)[C@@H](CO)N2S(=O)(=O)Cc1ccccc1	0.6	-2.0	x	x	4.9	x
CCn1c(/C=C/c2c[nH]c3ccccc23)nc2ccccc2c1=O	-74.0	-92.3	-75.7	-6.5	-19.6	34.9
COc1cc2c(cc1OC)C(c1ccc(-c3ccc(Cl)c(Cl)c3)o1)=NCC2	x	x	13.1	47.4	x	75.5*
CCCNC(=O)N1CC2(CN(Cc3ccccn3)C2)c2c(n(C)c3cc(OC)ccc23)[C@@H]1CO	0.7	x	x	x	-1.0	x
O=C(/C=C/c1ccc(Cl)cc1Cl)N1CCN(c2ccccc2[N+](=O)[O-])CC1	3.0	118.6*	2.8	5.0	-0.1	-7.0
COc1ccc2c3c([nH]c2c1)[C@@H](CO)N(C(=O)Nc1ccc(F)cc1)CC31CN(Cc2ccccc2OC)C1	6.8	x	x	x	21.6	x
O=C(N/N=C/c1cccnc1)c1cccc(Cl)c1	4.6	-10.7	-1.6	-22.4	-40.1	-11.9
C=CCNC(=O)[C@H]1[C@@H]2C(=O)O[C@@H](c3ccccc3)[C@@H](c3ccccc3)N2[C@@H](c2ccccc2OCCO)[C@]12C(=O)Nc1ccc(C#CC3(O)CCCCCC3)cc12	20.5	99.1*	x	x	x	x
CO[C@H]1CN(C)C(=O)c2cc(NS(=O)(=O)c3ccccc3F)ccc2OC[C@H](C)NC[C@@H]1C	-2.4	x	x	x	-6.9	x
CO[C@@H]1CN(C)C(=O)c2ccc(NC(=O)C3CCOCC3)cc2OC[C@H](C)N(Cc2cccnc2)C[C@H]1C	-1.6	-12.2	x	x	13.3	x
O=c1c2[nH]c3ccccc3c2ncn1CCC1=CCCCC1	x	-75.0	-15.6	-73.4	x	-32.8
Cc1cc(C(F)(F)F)c2c(C)nn(-c3ccccc3)c2n1	-3.6	0.1	7.0	0.7	-0.8	-25.5
Cc1cccc(C(=O)Nc2nc(C)c(C(=O)Nc3ccc4c(c3)CCC4)s2)c1	x	x	20.0	7.7	-44.4	52.0*
C[C@H](CO)N1C[C@H](C)[C@H](CN(C)C(=O)Nc2ccc(C(F)(F)F)cc2)Oc2c(NC(=O)Nc3ccc4c(c3)OCO4)cccc2C1=O	-6.2	x	x	x	14.3	x
CCn1c2ccccc2c2cc(/C=N/NC(=O)c3ccncc3)ccc21	17.6	11.9	u	38.9	32.5	18.4
COc1ccc(CNC(=O)c2nc(S(=O)(=O)Cc3ccccc3)ncc2Cl)cc1	x	36.1	-6.2	59.2*	-1.0	72.8*
CO[C@@H]1CN(C)C(=O)c2cc(NC(=O)c3cc(C)on3)ccc2OC[C@@H](C)N(CC2CC2)C[C@@H]1C	-3.7	-19.6	x	x	1.9	x
COc1ccc(S(=O)(=O)Nc2ccc3c(c2)C(=O)N([C@H](C)CO)C[C@H](C)[C@H](CN(C)C(=O)Nc2ccc(C(F)(F)F)cc2)OCCCC[C@H](C)O3)cc1	8.7	35.4	x	x	-2.4	x
SMILES	EWS-Fli inh	PAX8 reporter	LMP1 NFkB inh	TROY NFkB inh	LGR2 inh	TWEAK-Fn14 inh
NCCCNc1nc(N)c([N+](=O)[O-])c(NC2CCCCC2)n1	29.5	77.9*	-11.9	42.6	54.4*	38.2
O=C(C[C@@H]1C=C[C@@H](NC(=O)Nc2ccc(F)cc2)[C@@H](CO)O1)NCc1ccccn1	0.7	-9.0	x	x	10.8	x
CCCc1ccc(-c2cc(C(=O)N/N=C/c3ccc([N+](=O)[O-])o3)c3ccccc3n2)cc1	x	x	58.5*	-19.6	x	32.5
COc1ccc(CCNC(=O)c2ccc(Cl)c(S(=O)(=O)N(C)c3ccccc3)c2)cc1	x	11.8	-4.9	52.6*	29.4	57.9*
C=CCN=c1scc(-c2ccc3c(c2)NC(=O)CO3)n1/N=C(\C)c1ccccn1	44.0	17.0	9.7	43.4	19.6	66.4*
Cc1ccccc1-c1nc(C(=O)NCC2CCCO2)cc2c1[nH]c1ccccc12 (stereo not drawn)	17.2	x	14.5	-3.0	25.6	54.3*
O=C(CCCOc1ccccc1)N1CCCCC1	x	x	25.9	57.8*	x	86.5*
CC(C)NC(=O)N(C)C[C@@H]1Oc2ncc(C#CC3CCCCC3)cc2C(=O)N([C@H](C)CO)C[C@H]1C	-4.5	x	x	x	10.5	x
COc1ccc(/C=C/C(=O)CC(O)(c2ccccc2)C(F)(F)F)cc1 (stereo not drawn)	x	x	-32.1	-36.2	x	28.7
CN1C(=O)c2cc(NC(=O)NC3CCCC3)ccc2OC[C@@H]2O[C@@H](CC(=O)NCC3CC3)CC[C@H]21	-7.6	-12.4	x	x	12.9	x
O=C(CCCc1ccccc1)Nc1cccc(C(=O)O)c1	u	32.9	46.2*	-14.7	82.2*	-3.9
CCc1nc2c(cnn2-c2ccc(F)cc2)c(=O)n1-c1ccc(N2CCC(C)CC2)cc1	13.0	27.9	10.7	-0.7	5.6	65.2*
COC(=O)c1cc2n(n1)CCN(Cc1ccccc1Cl)C2=O	x	x	69.6*	-10.9	x	-6.2
Oc1ccccc1N1CCN(C(=S)Nc2ccc(SC(F)F)cc2)CC1	14.6	19.1	-13.2	14.9	24.5	41.1
